Assay outcomes deposited in PubChem by National Center for Advancing Translational Sciences (NCATS).
An excerpt weighted towards active compounds, which were near 2.8% of everything screened.
KDM5B inhibitor: blocks human KDM5B histone demethylase activity; KDM5B demethylase, FDH-coupled NADH fluorescence (FDH is formaldehyde dehydrogenase); Potency, µM (titrated, usually from 57.7 µM), hits mostly inhibitors; 220,000 compounds, 2.6% hits; further: potency means the concentration at half of the fitted maximal effect; 0% is about no effect; nearly all actives have a fitted effect of over 70% in size
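Inhibition is measured as reduced NADH fluorescence generation from FDH coupling to formaldehyde release. Truncated KDM5BΔAP at 200 nM final acts on H3K4me3 peptide (12.5 µM in substrate mix) in pH 7.5 HEPES buffer with Tween-20, 30 min, room temperature.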
SNCA expr inh: inhibitors of alpha-synuclein (SNCA) gene expression. HEK-293 SNCA-luciferase knock-in, luminescence, 24 h. 140,000 compounds, 0.17% hits. Potency, µM (series often up to 57.2 µM), for the others: at the highest dose activity change, negative = inhibition, hits mostly inhibitors;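 further: potency means the concentration at half of the fitted maximal effect; plate controls were DMSO cells for no effect and cell-free wells for full effect; nearly all actives have a fitted effect of over 45% in size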
IP6K1 inh: inhibitors of human IP6K1; Q92551; AID 1645851; IP6K1 kinase, ADP-Glo luminescence, 2 h; stronger effect = lower value; 140,000 compounds, 0.81% hits; activity change, % (series mostly up to about 58 µM); in the data active means activity change below about -25%; further: on the % scale 0 is the no-effect control and ±100 the full control effect
Target sequence (Q92551 whole entry, looked up): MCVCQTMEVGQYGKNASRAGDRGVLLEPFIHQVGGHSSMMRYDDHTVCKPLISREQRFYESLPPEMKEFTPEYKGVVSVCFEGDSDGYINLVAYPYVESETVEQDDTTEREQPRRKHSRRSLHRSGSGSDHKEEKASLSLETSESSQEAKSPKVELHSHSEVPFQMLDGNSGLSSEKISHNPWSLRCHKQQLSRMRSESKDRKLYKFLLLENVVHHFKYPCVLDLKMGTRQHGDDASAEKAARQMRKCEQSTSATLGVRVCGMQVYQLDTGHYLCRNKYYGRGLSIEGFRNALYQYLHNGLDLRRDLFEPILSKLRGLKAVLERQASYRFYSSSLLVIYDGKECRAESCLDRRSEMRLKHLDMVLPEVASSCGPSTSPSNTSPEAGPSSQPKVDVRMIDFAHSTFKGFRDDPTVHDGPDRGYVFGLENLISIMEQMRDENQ
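ADP-Glo luminescence measures ADP made by human IP6K1 during a 2 h RT reaction with ATP/IP6 (mix at 1.3 mM/130 uM); top library doses 57.5 and 19.1 uM final.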
SNCA viab count: cell viability loss counter-screen; HEK-293-SNCA-luc viability, GF-AFC fluorescence, 24 h; Potency, µM (series often up to 57.1 µM), for inactives: at the top dose activity change, negative = cytotoxicity, actives largely listed as cytotoxic; 150,000 compounds, 0.12% hits; AID 1671193;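 further: potency means the concentration at half of the fitted maximal effect; 0% = DMSO-treated cells and -100% = medium-only wells without cells; nearly all actives have a fitted effect of over 30% in size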
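HEK-293-SNCA-luc cells (1500/well) plated 24 h, then exposed 24 h to a dilution series; GF-AFC added 30 min at 37C, fluorescence 405/540 nm; normalised to medium-only and DMSO wells, Hill fit.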
IP6K1 inh cnf: human IP6K1 inhibition, confirmatory | Potency, µM (doses to about 49 µM), without a hit: top-dose activity change, negative = inhibition, hits mostly inhibitors | AID 1645852 | 1,200 compounds, 13% hits | recombinant IP6K1 kinase, ADP-Glo luminescence, 2 h | shares compounds with IP6K1 inh; further: potency means the concentration at half of the fitted maximal effect; on the % scale 0 is the no-effect control and ±100 the full control effect; nearly all actives have a fitted effect of over 65% in size
Active calls of the source: *; i = inactive; ? = inconclusive; / = not tested or not shown; ! = a repeat was not active; [ ] = remark or other dose. Unless noted, the call rests on the fitted dose curve; in most records, active means well fitted curve in the direction sought with a large enough effect; inconclusive means small, poorly fitted or top-dose-only effect, or another doubt; inactive means no such curve, though single readings can be large; an effect the other way counts as inactive or inconclusive.

SMILES	KDM5B inhibitor	SNCA expr inh	IP6K1 inh	SNCA viab count	IP6K1 inh cnf
COCCn1c(C)cc(C(=O)CSc2nc3ccccc3[nH]2)c1C	i	/	/	/	/
Cc1csc(NC(=O)c2cnc3c(c2)N(C(=O)CCc2ccccc2)CCC3)n1	i	14%[87.6 µM]	4	-14%[87.6 µM]	/
CC(=O)N1CCC(C(=O)N2CCN3C(=O)c4cc(-c5ccc6c(c5)OCO6)ccc4NC(=O)[C@H]3C2)CC1	?	11%	-1	9%	/
O=C(CSc1nc2cc3ccccc3cc2[nH]1)Nc1cccc(C(F)(F)F)c1	i[11.5 µM]	60%	-30*	-13%	-15%
Cc1csc(NC(=O)c2ccc(S(=O)(=O)N3CCN(C)CC3)cc2)n1	i	/	/	/	/
COc1cccc(CNS(=O)(=O)c2cc(Br)cc3c2N(C(C)=O)C(C)C3)c1 (configuration not stated)	i	3%	4	6%	/
Cc1ccc(-n2ncc(C(=O)N3CCN(c4ccc(Cl)cc4)CC3)c2C2CCN(C(=O)OC(C)(C)C)CC2)c(C)c1	i	-9%	-35*	-1%	10%
COc1cccc(-c2nc(NCc3cccnc3)ncc2C(=O)O)c1	?	-16%	11	4%	/
COc1ccc(-c2nc3cc(C)ccn3c2NC(=O)c2ccc(C)c(C)c2)cc1	?	23%	-14	?	/
Nc1cccc(-c2ccc(N3CCCCC3)nn2)c1	i	1.8µM*	-27*	-10%	?
Cc1ccc(NC(=O)C(=O)NCC(c2ccc3c(c2)OCO3)N2CCN(C)CC2)cc1C (configuration not stated)	i	?	-27*	1%	-10%
CCCN(CCC)CCCNC(=O)Cn1cnc2sc(C)c(S(=O)(=O)N3CCCCC3)c2c1=O	i	1%	-27*	6%	-6%
CC(=O)Nc1ccc(NS(=O)(=O)c2ccc(Cl)s2)cc1	i	13%	-28*	7%	-25%
CCCN(CCC)CCNC(=O)c1cc2c(=O)oc3ccc(C)cc3c2s1	?	-16%	-25*	17%	-4%
CN(C)Cc1ccc(-c2cc3c(ccn3C)c(C(=O)NCc3cccnc3)n2)cc1	i	5%[87.6 µM]	4	-24%[87.6 µM]	/
COc1ccc(NC(=O)c2cc3n(n2)CC(c2ccc4c(c2)OCO4)OC3)cc1OC (configuration not stated)	i	1%	5	-4%	/
COc1ccc(Cl)cc1NC(=O)CN(C)S(=O)(=O)c1ccc(Br)s1	i	?	-26*	3%	29%
O=C(CCc1ccnc(N2CCCC2)c1)NCc1ccc(F)c(Cl)c1	?	17%	-5	0%	/
O=C(c1ccc(F)cc1)N1Cc2[nH]cnc2C[C@H]1c1nc(-c2ccc(Cl)cc2)no1	i	2%[87.6 µM]	-39*	-3%[87.6 µM]	?
CCOc1ccc(C2c3c(oc4ccccc4c3=O)C(=O)N2c2nnc(C)s2)cc1OC (configuration not stated)	i[11.5 µM]	24%	-37*	-3%	-10%
O=C(CCS(=O)(=O)c1ccccc1)N(Cc1cccnc1)c1nc2ccc(F)cc2s1	?	42%	-26*	-6%	-12%
COC(=O)[C@@H]1Cc2c([nH]c3ccccc23)[C@H]2C[C@@H](NCc3cccnc3)C[C@@H](c3ccc(F)cc3)N21	?	-11%	-7	0%	/
COc1ccc(CNC(=O)Cn2nc(C)c3sc(-c4ccccc4)nc3c2=O)cc1	?	25%	4	3%	/
CN(C)CCOCC1(C)COc2ccc(C(=O)Nc3cccc(N(C)C)c3)cc2N1 (configuration not stated)	?	16%[87.6 µM]	-5	13%[87.6 µM]	/
Cc1ccc(-c2cc3nccc(-c4cc([N+](=O)[O-])ccc4O)n3n2)cc1	?	?	-25*	?	?
SMILES	KDM5B inhibitor	SNCA expr inh	IP6K1 inh	SNCA viab count	IP6K1 inh cnf
Cn1c(SCC(=O)NC2CCCCC2)nnc1-c1cccnc1	i	/	/	/	/
Cc1noc(C)c1NC(=O)N1CCN(Cc2ccccc2)CC1	i	/	/	/	/
Cc1cc(C)c2nc(C)cc(Nc3cccc(C(=O)O)c3)c2c1	?	1%	-25*	?	-8%
COc1ccc2nc(N3CCN(C(=O)CS(=O)(=O)c4ccc(C)cc4)CC3)sc2c1	i	-17%	-29*	3%	-14%
COCc1ccc2c(c1)c(OC(C)(C)C(=O)N1CCOCC1)nn2Cc1cccc(OC)c1	?	17%	0	1%	/
CCC1CCCCN1CCCNC(=O)CN1C(=O)c2cccnc2Oc2ccc(Cl)cc21 (configuration not stated)	i	-11%	-1	-3%	/
Cc1ccc(C)c(CN2C(=O)c3ccccc3S(=O)(=O)c3ccc(C(=O)N4CCN(c5ccccc5F)CC4)cc32)c1	i	41%	5	-14%	/
COc1cccc(-c2nc3cc(SC)ccc3cc2CN(C)Cc2ccno2)c1	28µM*	8%	-33*	-4%	-11%
CCOC(=O)C1CCN(C(=O)c2ccc3c(c2)sc2nc(-c4ccc(OCC)cc4)cn23)CC1	?	50%	15	1%	/
CCc1nc(C)sc1C(=O)N1CCCC(c2[nH]ncc2-c2ccccc2)C1 (configuration not stated)	i	-9%	-30*	-15%	-19%
COc1ccc(CN2CCN(c3cc(N(C)C)ncn3)CC2CCO)c(C)c1C (configuration not stated)	?	21%	-35*	-2%	-9%
CC(=O)N1CCCn2nc(C)c(-c3ccccc3OCc3ccccc3)c21	i	-20%[87.6 µM]	9	6%[87.6 µM]	/
COC(=O)c1c(NC(=O)COc2ccc(OC)cc2)sc2c1CCC(C)C2 (configuration not stated)	?	?	-38*	?	-12%
O=C(Cc1ccccc1)N1CCC(Oc2cnc3c(ccn3-c3cncnc3)c2)CC1	i	?	-1	?	/
CCc1ccccc1NC(=O)CCCSc1nc(-c2ccco2)cc(C(F)(F)F)n1	i	2%	-5	-1%	/
COc1ccnc(-c2nnc3ccc(N(C)c4ccccc4)nn23)c1	i	?	-39*	?	?
CN(C)c1ccc2nc3ccc(=[N+](C)C)cc-3sc2c1	/	56%[25.6 µM]	-30*	?	15µM*
CCc1nnc(SCC(=O)Nc2ccc(F)cc2F)c2cc3sc(C)cc3n12	i	45%	15	-7%	/
COc1ccc(NC(=O)CN2C(=O)C(c3ccc(C(C)(C)C)cc3)=NC2(C)C)cc1Cl	i	-4%	0	1%	/
O=C(Nc1ccc(Cl)cc1)N1CCN(c2ccc3nnc(-c4ccccc4)n3n2)CC1	?	-17%	-30*!	?	?
Nc1oc2ccccc2c(=O)c1-c1ccc(Br)cc1	i	/	/	/	/
Cc1cccc(CN2CCc3nc(N4CCN(c5ccccn5)CC4)ncc3C2)c1	?	-19%	-27*	17%	?
CC(=O)c1cccc(Nc2ncnc3c2cnn3C)c1	i	55%	-38*	-6%	?
O=C1Nc2ccccc2OCC12CCN(Cc1ccc(C(F)(F)F)cc1)CC2	i	-24%	33	-16%	/
